For 35 compounds, outcome results are on record in PubChem BioAssay (NCATS).

The target in assay [1] is 3',5'-cyclic-AMP phosphodiesterase 4B (Homo sapiens) (UniProt Q07343). The experiment in a line: qHTS Assay for Inhibitors of PDE-IV (AID 607; active = well fitted activation curve with a large enough effect in the main read-out, with a control signal flat, not every such curve was filed as active). The following applies: HEK293 ACTOne CNG channel cells, membrane potential fluorescence; series mostly up to 22.9 µM. The essentials: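 The readout is membrane depolarisation from a cAMP-sensing CNG channel, detected with a potential dye at ex 535/em 590. Cells were HEK293-derived (endogenous PDE-IV) at 1000 cells/well, titrated up to 22.9 uM final.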
Chain of 3',5'-cyclic-AMP phosphodiesterase 4B (Homo sapiens) (Q07343 whole entry, looked up): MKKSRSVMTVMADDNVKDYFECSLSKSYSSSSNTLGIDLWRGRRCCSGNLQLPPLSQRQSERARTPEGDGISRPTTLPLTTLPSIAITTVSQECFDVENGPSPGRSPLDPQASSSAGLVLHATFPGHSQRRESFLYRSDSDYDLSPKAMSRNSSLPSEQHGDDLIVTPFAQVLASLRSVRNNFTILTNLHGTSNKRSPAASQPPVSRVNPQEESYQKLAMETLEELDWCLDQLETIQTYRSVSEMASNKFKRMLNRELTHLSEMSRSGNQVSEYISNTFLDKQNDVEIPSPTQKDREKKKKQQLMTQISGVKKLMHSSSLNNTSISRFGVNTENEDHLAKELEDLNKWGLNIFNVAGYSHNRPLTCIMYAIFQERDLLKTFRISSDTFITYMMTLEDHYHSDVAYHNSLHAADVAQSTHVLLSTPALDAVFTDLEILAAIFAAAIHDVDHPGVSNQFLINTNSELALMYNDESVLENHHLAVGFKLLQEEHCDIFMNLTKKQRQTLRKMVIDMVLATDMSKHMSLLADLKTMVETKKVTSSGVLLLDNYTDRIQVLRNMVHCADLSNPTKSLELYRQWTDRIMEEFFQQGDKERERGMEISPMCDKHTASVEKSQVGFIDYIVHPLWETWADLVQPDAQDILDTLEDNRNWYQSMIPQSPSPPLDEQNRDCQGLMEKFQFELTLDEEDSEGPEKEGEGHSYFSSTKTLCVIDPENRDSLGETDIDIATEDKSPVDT
Background: In qHTS, concentration-response curves come from the screen itself.

Assay [2] can be described thus: Cell Viability - Mesenchymal (AID 546).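 Note: cells exposed to compound for 40 hours before reading.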 Conditions: mesenchymal cells viability, qHTS; series mostly up to 91.7 µM. The essentials:
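AC50 values reflect the drop in intracellular ATP in a human kidney mesenchymal line derived from normal glomeruli. Treatment lasts 40 hr at 37 °C in complete medium, and the signal comes from CellTiter-Glo luminescence.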

Assay [3] can be described thus: Cellular Toxicity (caspase-3) HepG2 (AID 654).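 Note: cells exposed to compound for 16 hours before reading.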 The following applies: HepG2 caspase-3 activation, luminescence, 0% = DMSO only, 100% = tamoxifen; series mostly up to 92.2 µM. The essentials:
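HepG2 cells (1500/well) were treated 16 h at 37 °C in complete medium, then caspase 3/7 activity was read by Caspase-Glo luminescence. Data were normalized to DMSO and 100 uM tamoxifen; AC50 came from Hill-equation fits of qHTS concentration-response.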

Assay [4] can be described thus: Cellular Toxicity (caspase-3) Jurkat (AID 655).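 Note: cells exposed to compound for 16 h at 37 °C before reading.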 The following applies: Jurkat caspase-3 activation, luminescence, DMSO = 0%, tamoxifen = 100%; series mostly up to 92.2 µM. The text has this:
(§1) NIH Chemical Genomics Center [NCGC]
(§2) NIH Molecular Libraries Screening Centers Network [MLSCN]
(§3) National Institutes of Environmental Health Sciences [NIEHS]
(§4) National Toxicology Program [NTP]
We have developed a 1536-well cell-based assay for quantitative high throughput screening (qHTS) against a number of cell lines to determine in vitro caspase 3/7 of small molecules. This particular assay uses the Jurkat cell line which is derived from human T cell leukemia.
(§5) NCGC Assay Protocol Summary:
(§6) The Caspase-Glo 3/7 assay (Promega) is a homogeneous method to measure caspase-3 and caspase-7 activities in cultured cells. The quantitation of caspase 3/7 activity is based on the cleavage of a peptide-aminoluciferin substrate. After caspase cleaves the substrate the free aminoluciferin is liberated and serves as the substrate of luciferase, which generates the light. The luminescent signal is proportional to amount of caspase 3/7 activity present.
(§7) Using the Caspase-Glo 3/7 assay, the amount of caspase 3/7 activity was measured in the Jurkat cell line with complete culture medium following compound treatment for 16 hours. The assay was performed in opaque white 1536-well plates. In the screen, tamoxifen and doxorubicin were used as positive controls. Library compounds were measured for their ability to cause the activation of caspase 3/7 in the cell line, as reflected by an increase in luminescence signal, in a concentration-dependent manner. Data were normalized to the controls for basal activity (DMSO only) and 100% stimulation (100 uM tamoxifen). AC50 values were determined from concentration-response data modeled with the standard Hill equation.
qHTS protocol for caspase 3/7 assay in Jurkat cells
(§8) [Step] [Parameter] [Value] [Description]
1. Reagent; 5 uL; 5000 Jurkat cells/well
3. Controls; 23 nL; Tamoxifen 0.23 uM to 100 uM & Doxorubicin 7.0 pM to 100 uM
4. Time; 16 hr; 37 °C incubation
5. Reagent; 5 uL; Caspase-Glo 3/7 reagent
6. Time; 20 min; Room Temperature
7. Detection; Luminescence; Viewlux plate reader
Keywords: caspase 3/7, apoptosis, Jurkat cell line, luminescence, NTPHTS, NTPHTS_NCGC, NIEHS, EPA, DSSTox, MLSMR, MLSCN, NIH Roadmap, qHTS, NCGC

Assay [5] in a line: Cellular Toxicity (caspase-3) HUV-EC-C (AID 656). Conditions: HUV-EC-C cells, caspase-3 activation (apoptosis), vehicle = 0, 100 µM tamoxifen = 100%; series mostly up to 92.2 µM. The method in brief:
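HUV-EC-C cells (1000/well) in complete medium, compound-treated 16 h at 37 °C; caspase-3/7 activity read by Caspase-Glo 3/7 luminescence. Normalized to DMSO (basal) and 100 uM tamoxifen (100%); AC50 from Hill-equation concentration-response fits.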

Assay [6] in a line: Cellular Toxicity (caspase-3) SHSY5Y (AID 657). The following applies: SH-SY5Y caspase-3 activation, DMSO zero, 10 µM staurosporine = 100%; series mostly up to 91.7 µM. The essentials: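 SH-SY5Y human neuroblastoma cells, 1500/well, exposed to compound for 16 hours at 37 °C in complete medium. Caspase-3/7 activity read by Caspase-Glo luminescence after 1 hr at room temperature, normalized to DMSO and 10 uM staurosporine; AC50 from Hill fit.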

Assay [7] can be described thus: Cellular Toxicity (caspase-3) BJ (AID 658). Conditions: BJ fibroblasts, luminescence, normalized: DMSO 0%, staurosporine 100%; series mostly up to 91.7 µM. The method in brief: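 Readout: Caspase-Glo 3/7 luminescence increase in BJ cells after 16 hr treatment at 37 °C. Staurosporine and tamoxifen served as positive controls; AC50 values came from Hill modelling of data normalized to DMSO and 10 uM staurosporine.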

Assay [8] can be described thus: Cellular Toxicity (caspase-3) MRC-5 (AID 659). The following applies: MRC-5 cells, luminescence, normalized: DMSO 0%, 10 µM staurosporine 100%; series mostly up to 91.7 µM.
From the text: as §1, §2, §3, §4
We have developed a 1536-well cell-based assay for quantitative high throughput screening (qHTS) against a number of cell lines to determine in vitro caspase 3/7 activity of small molecules. This particular assay uses the MRC-5 cell line which is derived from human normal lung fibroblasts.
as §5, §6
as §7, with “MRC-5” for “Jurkat cell”, “staurosporine” for “doxorubicin”, “(10” for “(100”, “staurosporine).” for “tamoxifen).”
qHTS protocol for caspase 3/7 assay in MRC-5 cells
as §8
1. Reagent; 5 uL; 1500 MRC-5 cells/well
2. Time; 5 hr; 37 °C incubation
4. Controls; 23 nL; Tamoxifen 0.23 uM to 100 uM & staurosporine 1.4 pM to 100 uM
5. Time; 16 hr; 37 °C incubation
6. Reagent; 5 uL; Caspase-Glo 3/7 reagent
7. Time; 1 hr; Room Temperature
8. Detection; Luminescence; Viewlux plate reader
Keywords: caspase 3/7, apoptosis, MRC-5 cell line, luminescence, NTPHTS, NTPHTS_NCGC, NIEHS, EPA, DSSTox, MLSMR, MLSCN, NIH Roadmap, qHTS, NCGC

A short description of assay [9]: Cellular Toxicity (caspase-3) Mesangial (AID 660).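 Note: cells exposed to compound for 16 h before the caspase read.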 Conditions: mesangial cells, normalized: DMSO 0%, 100 µM tamoxifen 100%; series mostly up to 91.7 µM. The essentials: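 Human renal glomerular mesangial cells, 1000/well, 5 h at 37 C before 16 h compound treatment. Caspase-Glo 3/7 luminescence after 20 min; normalized to DMSO and 100 uM tamoxifen, AC50 from Hill fit.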

A short description of assay [10]: Cellular Toxicity (caspase-3) SK-N-SH (AID 661). The following applies: SK-N-SH caspase-3 activation, qHTS, DMSO as zero, staurosporine as full; series mostly up to 91.7 µM. The method in brief:
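Human SK-N-SH neuroblastoma cells, 1500/well, were exposed to compounds for 16 hours at 37 °C. Caspase-Glo 3/7 luminescence was normalized to DMSO (basal) and 10 uM staurosporine (100%), and AC50 came from a Hill fit.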

Records with an inconclusive call do not appear. Activity calls are given as the source filed them. Unless noted, calls come from the whole dose curve; as a rule, active = well fitted curve in the direction sought with a large enough effect; inconclusive = small, poorly fitted or top-dose-only effect, or another doubt; inactive = no such curve, though single readings can be large; an effect the other way counts as inactive or inconclusive.

Take `N=c1nc(N2CCCCC2)cc(N)n1O`: the outcome in [1] was inactive.
On the same count and under the same terms, under `Cc1cc2c(C(C)C)c(O)c(O)c(C=O)c2c(O)c1-c1c(C)cc2c(C(C)C)c(O)c(O)c(C=O)c2c1O` stands “inactive”; under `Clc1cccc(Cl)c1NC1=NCCN1`, “inactive”; under `Nc1nc2c(ncn2COCCO)c(=O)[nH]1`, “inactive”.
Turning to `O=C1CCc2cc(OCCCCc3nnnn3C3CCCCC3)ccc2N1`, the result in [1] was inactive.
`O=c1[nH]cnc2[nH]ncc12`: the call in assay [2], in [1], in assay [3], in assay [4], in assay [5] and in [6] was inactive. Besides, the outcome in [7], in assay [8], in [9] and in assay [10] was inactive.
Consider `Cc1ccc2c(c1)C(=O)[C@@]1(O)CCN(c3ccccc3)C1=N2`, for which, in assay [1], the result was inactive.
As for `Cc1ccc(N(CC2=NCCN2)c2cccc(O)c2)cc1`, the outcome in [1] was inactive.
On the same count and under the same terms, under `CCCCNc1cc(C(=O)O)cc(S(N)(=O)=O)c1Oc1ccccc1` stands “inactive”.
Same read-out and setting: under `Cc1oncc1C(=O)Nc1ccc(C(F)(F)F)cc1` stands “inactive”.
As to `CNC[C@H](O)c1cccc(O)c1`, in [1], the outcome was inactive.
For the compound `NC(=O)c1cnccn1`, the compound was classed as inactive in assay [2], in assay [1], in assay [3], in assay [4], in [5] and in [6]. In addition, the compound was called inactive in [7], in assay [8], in assay [9] and in assay [10].
Take `CC(C)(Sc1ccc(CCN(CCCCC2CCCCC2)C(=O)NC2CCCCC2)cc1)C(=O)O`: in assay [1], the result was inactive.
The same measure, in the same setting: under `NC[C@H](O)c1ccc(O)c(O)c1` stands “inactive”.
As to `Cc1[nH]c(=O)c(C#N)cc1-c1ccncc1`, in assay [1], the compound was called inactive.
In the case of `NS(=O)(=O)c1cc2c(cc1Cl)NC=NS2(=O)=O`, the call in assay [2], in assay [1], in assay [3], in assay [4], in assay [5] and in assay [6] was inactive. Also, the compound was called inactive in assay [7], in assay [8], in assay [9] and in assay [10].
Consider `CCCC(CCC)C(=O)O`, for which the call in [2], in [1], in assay [3], in assay [4], in assay [5] and in assay [6] was inactive. Moreover, the compound was classed as inactive in assay [7], in [8], in assay [9] and in assay [10].
Consider `NC(N)=NC(=O)c1nc(Cl)c(N)nc1N`, for which the compound was classed as inactive in assay [2], in [1], in [3], in [4], in assay [5] and in assay [6]. Moreover, the outcome in assay [7], in assay [8], in assay [9] and in [10] was inactive.
For the compound `Cc1cn[nH]c1`, the result in [1] was inactive.
Take `Cn1cnc([N+](=O)[O-])c1Sc1ncnc2nc[nH]c12`: the compound was classed as inactive in assay [1], in [3], in [4], in assay [5], in [6] and in [7]. The result in assay [8], in assay [9] and in [10] was inactive.
Take `CC(=O)Oc1ccccc1C(=O)O`: the call in assay [2], in assay [1], in assay [3], in [4], in [5] and in assay [6] was inactive. In addition, the outcome in assay [7], in assay [8], in assay [9] and in assay [10] was inactive.
Consider `CCOC(=O)N1CCC(=C2c3ccc(Cl)cc3CCc3cccnc32)CC1`, for which the compound was classed as inactive in [1].
For the compound `N[C@@H]1CONC1=O`, the compound was called inactive in assay [1].
Still for that read-out and setting: under `CCN(c1ccccc1)c1cc(NC)[n+](C)c(C)n1` stands “inactive”; under `Nc1nc2ccc(OC(F)(F)F)cc2s1`, “inactive”; under `O=NN(CCCl)C(=O)NCCCl`, “inactive”.
On the same count and under the same terms, under `C1COC(NC(C2CC2)C2CC2)=N1` stands “inactive”.
The same measure, in the same setting: under `NCCc1ccc(O)c(O)c1` stands “inactive”.
With `O=c1n(CCCN2CCN(c3cccc(Cl)c3)CC2)nc2ccccn12`, in [1], the result was inactive.
Same read-out and setting: under `NNCCc1ccccc1` stands “inactive”.
Still for that read-out and setting: under `Nc1ccc(S(=O)(=O)Nc2ccnn2-c2ccccc2)cc1` stands “inactive”; under `N#Cc1ccc(C(c2ccc(C#N)cc2)n2cncn2)cc1`, “inactive”.
On the same count and under the same terms, under `COc1ccc2nc(S(=O)Cc3ncc(C)c(OC)c3C)[nH]c2c1` (configuration not stated) stands “inactive”; under `CCOC(=O)C1=C[C@@]2(CC)CCCN3CCc4c(n1c1ccccc41)[C@H]32`, “inactive”.
As for `CN1CCN(CCCN2c3ccccc3Sc3ccc(C(F)(F)F)cc32)CC1`, in [1], the result was inactive.
